# A selection: hits, their analogues and other compounds. The true share with any hit is near 7.5%.
# FLuc counter = counter-screen for miR-21 project: firefly luciferase inhibitors or activators | purified FLuc, Km substrates, luminescence inhibition | Potency, µM (series often up to 57.5 µM), for the others: at the highest dose activity change, negative = inhibition, usual class: inhibitors | actives 6.9% (n = 360,000);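 note: plate controls were vehicle for no effect and reference inhibitor for full effect; nearly all actives have a fitted effect of over 55% in size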
# Target sequence (P08659 whole entry, looked up): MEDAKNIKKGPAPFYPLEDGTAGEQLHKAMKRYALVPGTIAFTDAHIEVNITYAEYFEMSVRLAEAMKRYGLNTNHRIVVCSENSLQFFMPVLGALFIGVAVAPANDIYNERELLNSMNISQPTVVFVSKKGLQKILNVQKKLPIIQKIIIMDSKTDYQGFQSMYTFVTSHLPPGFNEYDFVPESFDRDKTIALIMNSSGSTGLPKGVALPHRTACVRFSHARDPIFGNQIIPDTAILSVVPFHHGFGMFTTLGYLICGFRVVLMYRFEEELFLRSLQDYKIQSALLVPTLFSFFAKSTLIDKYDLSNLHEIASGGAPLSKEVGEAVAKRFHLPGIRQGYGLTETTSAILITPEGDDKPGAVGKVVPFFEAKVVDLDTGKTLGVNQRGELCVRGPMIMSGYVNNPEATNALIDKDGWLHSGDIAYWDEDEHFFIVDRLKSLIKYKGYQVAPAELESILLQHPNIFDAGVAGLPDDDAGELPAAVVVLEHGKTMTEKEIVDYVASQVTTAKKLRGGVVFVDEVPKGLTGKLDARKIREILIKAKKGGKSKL
#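 Purified P. pyralis luciferase, 10 nM final, with Km-level 10 uM D-luciferin and 10 uM ATP in 50 mM Tris acetate pH 7.5, 10 mM Mg acetate, 0.01% Tween-20, 0.05% BSA; 6-point qHTS titration about 60 µM downward; luminescence read.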
# NPC1 prom act = NPC1 promoter activation | Huh7 NPC1 promoter luciferase reporter, 24 h | actives 2.4% (n = 320,000) | Potency, µM (doses to about 9.22 µM), for inactives: top-dose activation, hits mostly activators; note: % of control where 0% means no effect; nearly all actives have a fitted effect of over 60% in size
#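 Huh7 cells stably carrying NPC1 promoter–luciferase, plated in Opti-MEM with 10% FBS for 2 h, were exposed to compound in DMSO for 24 h at 37 °C; luciferase reagent was added for 10 min and luminescence read.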
# Rab9 prom act = activators of Rab9 promoter | Potency, µM (highest dose often 9.22 µM), without a hit: at the highest dose activation, negative = inhibition, usual class: activators | actives 2.8% (n = 320,000) | Huh7 Rab9 promoter-luciferase reporter, luminescence, 24 h; note: % of control where 0% means no effect; nearly all actives have a fitted effect of over 60% in size
#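 Luminescence from Amplite-detected luciferase (10 minutes, ambient) reports Rab9 promoter activation. Before that, stable Rab9-luciferase Huh7 cells (1500/well, reduced-serum OP-MEM I plus 10% FBS) were exposed to compound for 24 hours at 37C.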
# ELG1 genotoxic = inducers of genotoxicity in HEK293T ELG1-luciferase cells; Potency, µM (highest dose often 46 µM), inactives show top-dose activity change, positive = activation, most hits filed as activators; AID 504466; actives 1.3% (n = 330,000); HEK293T ELG1-luciferase reporter, luminescence, 16 h; note: % of control where 0% means no effect; nearly all actives have a fitted effect of over 60% in size
#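 Screening used a luciferase reporter fused to human ELG1 in HEK293T cells. Luminescence was read on a CCD plate imager after 16 hr exposure and 30 min ONE-Glo incubation.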
# SMN2 splice enh = SMN2 splice variant enhancement. HEK293 SMN2-luciferase splicing reporter, luminescence, 30-36 h. Potency, µM (highest dose often 46.1 µM), without a hit: at the top dose activity change, positive = activation, usual class: activators. actives 2.8% (n = 210,000). AID 1458; note: % of control where 0% means no effect; nearly all actives have a fitted effect of over 55% in size
#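 HEK293 cells carry an SMN2 minigene-luciferase reporter in which exon 7 inclusion puts luciferase in frame. Cells were seeded at 2000 cells/well, attached for 10-12 hours, then exposed to compounds for 30-36 hours at 37C before ONE-Glo luminescence.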
# KinaseGlo FLuc = blocks Kinase-Glo luciferase, a counter-screen artifact; Q27757; Kinase-Glo luciferase, ATP luminescence, 8 min; Potency, µM (doses to about 38.3 µM), inactives show at the highest dose activity change, negative = inhibition, most hits filed as inhibitors; actives 0.28% (n = 200,000); AID 1379; note: % is set by controls: 0 for no effect and ±100 for the full control effect; nearly all actives have a fitted effect of over 60% in size
#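 Compounds were added to a substrate mix at pH 7.2 (50 mM imidazole, 10 uM ATP, within the enzyme's linear range), followed by Kinase-Glo detection reagent; luminescence was measured after 8 minutes at ambient temperature.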
# * hit, by the source's call; ? = inconclusive; / = no result shown; [ ] = dose if it differs, or a comment. Calls come from the whole dose curve; as a rule, active = well fitted curve in the direction sought with a large enough effect; inconclusive = small, poorly fitted or top-dose-only effect, or another doubt; inactive = no such curve, though single readings can be large; an effect the other way counts as inactive or inconclusive. Potency is the fitted concentration of half-maximal effect.
SMILES,FLuc counter,NPC1 prom act,Rab9 prom act,ELG1 genotoxic,SMN2 splice enh,KinaseGlo FLuc
COc1ccc(/C=N/NC(=O)c2ccccc2NC(=O)c2ccco2)c(OC)c1,5.36µM*,4.6%,0.6%,1.6%,/,/
COc1cc(/C=N/NC(=O)c2cc(-c3ccccc3)n[nH]2)cc(OC)c1OC,/,/,/,/,/,-2.4%
CC[C@@H](C)[C@H](NC(=O)Cc1c(C)c2c(cc(C)c3c(C)coc32)oc1=O)C(=O)O,?,-11.8%,-2.4%[1.84 µM],2.5%,/,/
C/C(=N\NC(=O)c1ccn(C)n1)c1ccco1,16.9µM*,?,2.51µM*,16.4µM*,/,/
CCOC(=O)N1CCN(C(=O)c2cc(COc3cccc(C(F)(F)F)c3)on2)CC1,15.1µM*,3.16µM*,2.82µM*,?,/,/
Cc1ccc(-n2nc3c(c2NC(=O)CC(C)C)CS(=O)(=O)C3)cc1,-1.3%,-5.4%,3.8%,-2.9%[9.26 µM],/,/
COc1ccc(CCNC(=O)c2[nH]c(C)c(C(C)=O)c2C)cc1OC,5.9%,2.4%,2.7%,-1.1%,?,3.9%
O=C(O)CCc1nc(-c2cccs2)no1,1.6%,-5.8%,-0.9%,-1.3%,-6.4%,-2.4%
N/C(=N\OC(=O)c1ccccc1)c1ccccn1,0.269µM*,1.78µM*,1µM*,?,/,1.41µM*
CC(=O)Nc1ccc(-c2cc(-c3ccccc3)nc(-c3ccccc3)n2)cc1,4.6%,-1.4%,-2.5%,16.9%,4.5%[1.84 µM],-0.6%
CCSC1=N/C(=C\c2ccc(C(=O)O)cc2)C(=O)S1,9.53µM*,-1.9%,1.8%,-2.8%,-2.8%,-2.6%
Cc1cc2oc(=O)c(CC(=O)NCCCN(C)C)c(C)c2c2occ(C(C)(C)C)c12,?,21.9%,-3.6%,0.6%,/,/
COc1ccc(C(=O)Nc2nnc(SCC(=O)Nc3ccc(NC(C)=O)cc3)s2)c(OC)c1,0.0849µM*,0.355µM*,0.631µM*,?,/,/
COc1ccc(C2C(C(C)=O)=C(O)C(=O)N2c2nccs2)cc1OC (centres undefined),3.0%,0.8%,2.5%,0.7%,3.9%,4.0%
Cc1ccc(C(=O)Nc2cc([N+](=O)[O-])ccc2F)s1,?,-4.1%,-7.5%,-1.3%,-9.4%,8.2%
Cc1nc(NC(=O)/C=C/c2ccccc2)sc1C(=O)N(C)C,13.5µM*,24.0%,?,16.1%,41.3%,3.5%
CCC1CN(C(=O)Nc2ccc(C(=O)O)cc2)c2cc(Cl)ccc2O1 (centres undefined),?,/,/,/,2.5%,/
Cc1ccc(/C=C/C(=O)Nc2cc(C)on2)cc1,?,2.51µM*,3.98µM*,?,?,-6.0%
CCCCN(C(=O)CSc1n[nH]c(-c2ccc(C)cc2)n1)c1c(N)n(CCCC)c(=O)[nH]c1=O,8.49µM*,-1.3%,-3.5%,?,/,/
O=C(Nc1ccc2oc(-c3ccncc3)nc2c1)c1ccccc1Cl,?,/,/,/,0.2%,/
COC(=O)c1ccc(-n2c(/C=C/c3cc(OC)c(OC)c(OC)c3)nc3cc(Cl)ccc3c2=O)cc1,-2.1%,/,/,/,/,/
COC(=O)C1=C(O)/C(=C/c2cccc(OC)c2O)N=C1C,15.1µM*,-3.7%,?,13.2%,/,/
CC(C)CN(/C=N/c1sc2c(c1C#N)CCCCC2)CC(C)C,-12.3%,5.4%,15.8%,1.6%,-11.3%,1.2%
O=C(Nc1ccccn1)c1cccc(S(=O)(=O)N2CCCCC2)c1,-5.5%,-0.9%,-3.5%,-0.6%,-1.8%,0.1%
CC(C)(C)c1ccc(-c2nc(S(=O)(=O)c3ccccc3)c(N3CCOCC3)o2)cc1,-1.6%,/,/,/,5.8%,/
CC(=O)c1cccc(NC(=O)c2sc3nc4c(cc3c2N)CCCC4)c1,0.536µM*,/,/,/,16.9%,/
Nc1ncc(Br)cc1S(=O)(=O)Nc1cc(C(F)(F)F)cc(C(F)(F)F)c1,2.4%,-10.5%,-12.0%,-12.3%,/,/
Nc1nn2c(-c3ccccc3)cc(=O)[nH]c2c1N=Nc1ccc(O)cc1,6.75µM*,-1.6%,-0.6%[1.84 µM],-10.9%,-44.1%,-11.9%
Cn1cccc1C(=O)/C(C#N)=C/c1ccc(F)cc1,6.75µM*,1.9%,-3.7%,0.7%,/,/
Cc1ccc(S(=O)(=O)Nc2ccc3nc(-c4cccn4C)[nH]c3c2)cc1,-15.9%,6.5%,-0.5%,0.2%,8.91µM*,-1.5%

# Bioassay records as filed in PubChem BioAssay.
